# In all, about 25,000 sequences were measured (“ln(normalized median fluorescence intensity)”: median about 9.3, highest 2% from about 10 on). The full list was thinned out, with the highest values kept by preference.
# Tested on: PF3D7_0420300 AP2 domain 1 (GST-tagged)
# Assay: gcPBM binding intensity (ln(normalized median fluorescence intensity)); higher = stronger DNA binding
# In short: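 DNA-binding domains from P. falciparum, fused to GST and produced in E. coli, were put on an Agilent 4 × 180k double-stranded probe array for 1 h in 1× PBS holding 1% milk, 0.2 mg/ml BSA, 0.5% salmon testes DNA and 0.03% Triton X-100. Probes were primer-extended, 36 bp long and drawn from intergenic genomic regions, with negative controls included. After Alexa488 anti-GST antibody detection and a 488 nm scan, binding intensity was set as the highest Masliner-normalised natural-log median intensity across replicate spots of either probe orientation.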
row,Sequence,gcPBM binding intensity (ln)
1,CACCCACCCACATACACACACATACACATATATATA [CACACA_site1722],10.2
2,GTAGAAAGAAAAATTAGTACTTAAATATTATAAAAA [XGTACX_site8458],9.11
3,ACATGTAAATTTACATGTACATGTAACACTTAATAT [XGTACX_site4575],9.39
4,CCAAACAAAAAAAAAAGTACATAAAACACCTATTTG [XGTACX_site5645],9.46
5,TTTTGTTTTTGTAGAGTGCATAAAGAAGATATGTAT,9.1
6,GAGTAAAAATTAAAATGTACATATTATATATATTTA [XGTACX_site1319],9.09
7,CGCGCACCCAGACACACACACACACCGATATATATA [CACACA_site8687],10.2
8,GGCATGACTATCTGCACACATAAAAATAAGAAATAC [CACACA_site841],9.56
9,AATAGTAAAAGATATACACACACCAAAAAATAGAAT [CACACA_site2289],10.3
10,AAAAAAAAAAGACACACACACACACGCATATACATA [CACACA_site7289],10.2
11,TAAATACAGAAACACACACACAAATATATACATACA [CACACA_site2880],10.1
12,TCAAGAGTTATATAAACACACATACATACAGACATA [CACACA_site6998],9.6
13,AAAAGCAAGTTCCAGGGTACATATATATGAAAAAAC [XGTACX_site2408],9.58
14,AATAGTAAAAGATATACACACACCAAAAAATATAAT [CACACA_site5293],9.99
15,AAAAAAAACAGACACACACACATACACATACATACA [CACACA_site2857],10.2
16,AAAAAAAAAAAATATATATATATATATATATATATA [CACACA_negctrl_site1606],9.3
17,TTTATTTATTAATACACACACACACCCAGACAAAAT [CACACA_site4292],10.2
18,TTGTTTTGCTAAAAATGTACTCTATATAAAAGCTTT [XGTACX_site4027],8.98
19,CATACATACAGACACACACACATATTTATATTTATA [CACACA_site6172],9.94

row,Sequence,gcPBM binding intensity (ln)
1,GTATAATATGAACACACACACACACCCAAAAAAAAA [CACACA_site5152],10.2
2,GATAATACATAAATTTATAAGTGGAAGAATAAATAA [CACACA_negctrl_site698],9.32
3,TAACAAAATGTAAATAAACACACATATATATATATA [CACACA_site8352],9.37
4,ATTTTTTTTTTTTTTTTGGGGGGGTATACTTTTAAA [CACACA_negctrl_site1020],10.8
5,AAAAAAAAAACAAATACACACGCACCCAAAAAAAAA [CACACA_site8166],9.81
6,TATATACGCATGCGCACACACAAGTGGGAAATTTGG [CACACA_site1785],9.52
7,AACACATACAAACACACACACAAAAAAAAAAAAAAA [CACACA_site393],9.78
8,TTAATTAGAAATCATACACACATATAAATAAATATA [CACACA_site6225],9.6
9,ACCGTGGGAGGACACACACACACACGCACATATATA [CACACA_site6289],10.3
10,CAATCAAATGGACACACACACACCTAAACATAAAAG [CACACA_site5524],10.2
11,CTTAAATTTTTAAATACACACATACACCCATACACA [CACACA_site4461],9.64
12,GATACCTATAGACACACACACATACCTATATACATA [CACACA_site7586],10.1
13,AATTTTTTTTTTTTTTTTTTTTATATATGTGTGTGT [XGTACX_negctrl_site129],9.74
14,GTACTTGTATTATGCACACATATAATTAAACATATA [CACACA_site3312],9.41
15,GCTAGTTTTTTTTGGCGTACAGTACCGGTTTACTTT [XGTACX_site2606],9.42
16,ATTTTTATTTTATATACACACAATAATAATATAATA [CACACA_site4015],9.39
17,TAGTGTATGATAATATGTACATACATTTATATAATA [XGTACX_site6330],9.11
18,TTTTGTTAAAAAGATGTATATTTTATAAATATTTAT [CACACA_negctrl_site101],8.92
19,TGCACAAAATTATGCACACACCTAAAATTAATTTTT [CACACA_site5596],9.46

row,Sequence,gcPBM binding intensity (ln)
1,GAAATAGAGAAACACACACACATATATTTATGTATT [CACACA_site3967],9.99
2,TATACCTATAAATACACACACATATAAATAAATATA [CACACA_site6153],9.99
3,GTTTATATATTATAAAGTACATATGAATTTAATAAT [XGTACX_site3601],9.01
4,TATGAAGAAAAGAATTGTACGATGTTTATTTTGTAT [XGTACX_site8614],9.22
5,ATTTTTATACGTTTTTTTTTTTTTTTTTTTTATTTA [CACACA_negctrl_site1142],9.62
6,TAATTTCTTTAGGGGGTGCTTTTATAGTTTTTATTA,10.1
7,AATAATAAACACAATCAAATAAAATATGAAATATAA [GTGCAC_negctrl_site307],9.46
8,TAATTTATAACACGCGCACACATATATATATAGTAA [CACACA_site121],9.57
9,TACATACAGAAACACACACACACATATATATATATA [CACACA_site2919],10
10,TTTTTTTTTACTTGTTGTACTTTTTCAAGGTATTGT [XGTACX_site7778],9.42
11,AAAGAAAAAAAAAACACACACACACCCATTCAATAT [CACACA_site38],10.2
12,ATCTTATATGATCACACACACACGCACAAAACAGAA [CACACA_site4913],10.1
13,CATATATACGCATACACACACACACCCACACCCACA [CACACA_site1725],10.2
14,ATAAAGAAAATATGGAGTACATTTATATCCAATATA [XGTACX_site3085],9.17
15,AATTCATTATATATACGTACATATTTCTGTATAAAA [XGTACX_site6371],9.24
16,AAAAATATAAACTGCACACACAAAAAAAAAAGAGAA [CACACA_site1367],10.1
17,TATACAGACAGACACACACACATATATATATATATA [CACACA_site1734],9.82
18,CTTTGCCTTAAAAAGGAACACACATGCTTTTTTTAG [CACACA_site8219],9.22
19,TATATCTCATAGTATACACACACACCCACCCACATA [CACACA_site8513],10.3

# Source: the supplement of paper PMC11417369
